# KDM5B inhibitor: Primary screen for KDM5B Histone Demethylases FDH-coupled qHTS | Lysine-specific demethylase 5B (Homo sapiens), Q9UGL1 | KDM5B demethylase, FDH-coupled NADH fluorescence (FDH is formaldehyde dehydrogenase) | Potency, µM (doses to about 57.7 µM), usual class: inhibitors | 220,000 compounds, 2.6% hits; active means well fitted inhibition curve with a large enough effect; further: 0% is about no effect; nearly all actives have a fitted effect of over 70% in size
# Target sequence (Q9UGL1 whole entry, looked up): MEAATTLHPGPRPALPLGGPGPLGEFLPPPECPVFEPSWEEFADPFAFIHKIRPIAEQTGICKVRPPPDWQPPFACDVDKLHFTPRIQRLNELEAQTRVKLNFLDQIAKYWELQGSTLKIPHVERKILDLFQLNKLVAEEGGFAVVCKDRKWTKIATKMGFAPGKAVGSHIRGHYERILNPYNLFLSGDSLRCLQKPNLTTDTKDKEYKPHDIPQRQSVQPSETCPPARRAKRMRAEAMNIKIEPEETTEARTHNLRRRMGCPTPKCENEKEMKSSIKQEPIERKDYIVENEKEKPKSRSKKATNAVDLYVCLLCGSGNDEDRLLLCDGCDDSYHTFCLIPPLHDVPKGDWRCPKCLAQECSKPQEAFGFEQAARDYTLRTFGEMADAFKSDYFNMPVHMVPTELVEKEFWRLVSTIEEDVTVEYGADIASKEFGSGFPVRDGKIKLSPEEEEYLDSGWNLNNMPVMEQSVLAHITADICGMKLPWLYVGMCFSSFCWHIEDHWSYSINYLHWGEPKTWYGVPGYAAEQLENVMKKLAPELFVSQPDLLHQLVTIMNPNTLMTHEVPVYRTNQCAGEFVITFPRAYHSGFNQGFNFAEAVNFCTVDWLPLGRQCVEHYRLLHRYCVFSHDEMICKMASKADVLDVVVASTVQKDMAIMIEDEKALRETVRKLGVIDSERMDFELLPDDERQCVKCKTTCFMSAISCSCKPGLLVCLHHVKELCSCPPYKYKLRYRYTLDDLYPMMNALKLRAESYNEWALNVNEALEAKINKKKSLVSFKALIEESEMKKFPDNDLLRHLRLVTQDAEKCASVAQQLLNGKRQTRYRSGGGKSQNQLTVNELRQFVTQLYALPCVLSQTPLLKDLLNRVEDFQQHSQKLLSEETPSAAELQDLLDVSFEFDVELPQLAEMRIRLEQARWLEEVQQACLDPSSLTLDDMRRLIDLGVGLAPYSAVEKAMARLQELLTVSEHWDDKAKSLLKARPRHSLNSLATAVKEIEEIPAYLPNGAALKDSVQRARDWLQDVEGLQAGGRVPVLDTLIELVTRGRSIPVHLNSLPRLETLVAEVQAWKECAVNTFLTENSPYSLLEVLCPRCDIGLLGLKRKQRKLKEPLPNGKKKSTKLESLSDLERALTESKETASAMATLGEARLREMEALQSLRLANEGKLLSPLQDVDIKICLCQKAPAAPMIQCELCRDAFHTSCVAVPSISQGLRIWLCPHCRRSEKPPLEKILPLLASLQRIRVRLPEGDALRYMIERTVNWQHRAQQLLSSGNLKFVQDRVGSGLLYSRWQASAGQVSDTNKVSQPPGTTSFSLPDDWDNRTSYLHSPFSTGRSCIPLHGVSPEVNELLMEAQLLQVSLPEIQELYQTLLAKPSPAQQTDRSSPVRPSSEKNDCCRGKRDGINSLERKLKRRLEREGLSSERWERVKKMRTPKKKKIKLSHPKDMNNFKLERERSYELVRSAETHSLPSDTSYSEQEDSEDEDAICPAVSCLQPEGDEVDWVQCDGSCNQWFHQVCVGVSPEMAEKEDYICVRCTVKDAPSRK
#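 qHTS format, multiple compound concentrations. Buffer 50 mM HEPES pH 7.5/0.01% Tween-20; 200 nM KDM5BΔAP final; 10 min compound preincubation; substrate-mix levels 12.5 µM peptide, 25 µM α-KG, 0.25 mM NAD⁺; 30 min RT; ΔRFU.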
# Active calls of the source: *; i = inactive. Only a selection was taken, and hits are over-represented in it overall. Potency means the concentration at half of the fitted maximal effect.
SMILES,KDM5B inhibitor
Cc1ccc(S(=O)(=O)Nc2cnc3ccccc3c2)c(C)c1C,i
CCOC(=O)c1cnc2nc(-c3ccccc3)nn2c1C,i
COc1ccccc1C(=O)NCc1nnc2cc(-c3nc(C4CC4)no3)ccn12,28µM*
O=C(NCc1nnc2c(-c3nc(C4CC4)no3)cccn12)c1cccc2[nH]ccc12,i
CC(C)(C)CC(=O)Nc1nc2c(s1)C[C@@H]1[C@](C)(CO)[C@H](O)CC[C@@]1(C)[C@@H]2CC(=O)NCc1ccco1,i
COC[C@@H]1CN(c2cnccn2)C[C@H]1C(=O)NCc1ccco1,25µM*
CC(=O)Nc1ccc(C(=O)Nc2cnc3ccccc3c2)cc1,i
COc1ccc(NC(=O)c2nnn3c2COC(c2ccc(F)cc2)C3)cc1Cl (centres undefined),i
CCc1cn[nH]c1C1CCCN(C(=O)c2oc3cc(C)ccc3c2C)C1 (centres undefined),i
Cc1ccccc1NC(=O)N1CCN(C(=O)c2nsc3ccccc23)CC1,i
CCOC(=O)c1ccc(NC(=O)Cn2c(N(C)Cc3ccccc3)nc(C)cc2=O)cc1,i
NCc1ccccc1-c1cc(C(F)(F)F)ccc1Cl,i
COc1ccc(OC(C)C(=O)NCc2nc(-c3cccc(C)c3)no2)cc1 (centres undefined),i
Nn1c(SC(C(=O)Nc2ccc(F)cc2)c2ccccc2)nnc1-c1ccco1 (centres undefined),i
C[S+](=O)([O-])c1ccc(-c2cc3c(cn2)CN(Cc2ccccc2)CCN3)cc1,28µM*
COc1ccc(OC)c(CN2CCNc3cnc(OCc4cccnc4)cc3C2)c1,40µM*
CCCCc1ccc(NC(=O)c2nccnc2N)cc1,i
CC(C)CN1CCN(C(=O)CCC[C@H]2NC[C@@H]3C[C@H]2CN(Cc2ccccc2)C3)CC1,6.3µM*
C[C@]1(CO)[C@H]2Cc3sc(NC(=O)c4ccc(F)cc4)nc3[C@@H](CC(=O)Nc3ccccc3)[C@]2(C)CC[C@H]1O,32µM*
Cc1ccc(N2CCN(C(=O)c3cc4n(n3)CC(c3ccc(Cl)cc3)OC4)CC2)cc1 (centres undefined),i
c1coc(CNCc2ccsc2)c1,i
CCN(CC)C(=S)SC(C(=O)NC(N)=O)C(C)C (centres undefined),i
Cc1noc([C@H]2CCN(Cc3cc(F)cc(F)c3)C[C@H]2NC(=O)C2CC2)n1,i
COc1ccc(-c2cc(C(=O)NCC3CC3)c3c(C4CCNC4)noc3n2)cc1 (centres undefined),79µM*
Cc1cc(C)c(CNC(=O)c2nc(-c3ccc(CO)cc3)cc3c2ccn3C)c(=O)[nH]1,35µM*
SMILES,KDM5B inhibitor
CNC(=O)[C@@H]1CN(S(=O)(=O)c2cnc[nH]2)C[C@H]1c1nc(C)no1,i
c1ccc(OCC2CN(Cc3ccncc3)CC23CN(c2ccccc2)C3)cc1 (centres undefined),32µM*
COCCCNC(=O)N1CC(c2nc(CCOCC3CCOCC3)no2)C1,i
O=C(O)c1ccc2c(c1)n(Cc1ccccc1)c(=O)c1ccnn12,28µM*
Cc1ccc(S(=O)(=O)N(CC(=O)NCC2CCCO2)c2cccc(C)c2)cc1 (centres undefined),i
CN(C)c1cc(N2CCCC(NC(=O)c3ccccn3)C2)ncn1 (centres undefined),i
COc1cccc(NC(=O)CC2CCCN(c3cnn(C)c(=O)c3)C2)c1 (centres undefined),i
Cc1ccc(C)c(NC(NC(=O)c2ccc(C(C)(C)C)cc2)C(Cl)(Cl)Cl)c1 (centres undefined),i
Cc1csc(NC(=O)CCNC(=O)c2ccoc2)n1,i
CN(C)c1ccc(S(=O)(=O)N2CCCCC2)cc1NC(=O)C1CCN(c2ccc(C#N)cn2)CC1,i
COc1cccc(C(=O)N2CCC3(CC2)CC(N(C)Cc2ccccc2)CCO3)c1 (centres undefined),i
Cc1ccc(C)c(C(C)NC(=O)Nc2ccccc2Br)c1 (centres undefined),i
COCc1ccc2c(c1)c(OC(C)(C)C(=O)NCC[S+](C)(=O)[O-])nn2Cc1cccnc1,i
CCOC(=O)C(NC(=O)/C=C/c1ccc(C)c(Cl)c1)C(=O)OCC,i
Cc1cccc(-c2nn3c(=O)cc(N4CCN(C(=O)COc5ccccc5Cl)CC4)nc3s2)c1,i
O=C(NC1CCc2ccccc21)c1ccc2ccccc2n1 (centres undefined),i
COc1ccc(CN2CCC(N3CCOC3=O)CC2)cc1,i
O=C(c1cc2ccccc2cc1O)N1CCN(c2ccccn2)CC1,i
Cc1noc(C)c1-c1cc2c(cc(-c3ccccc3)n2C)c(-c2cccnc2)n1,i
CC(=O)Nc1ccc(C(=O)NC[C@@H]2C=C(C)[C@H](CC(=O)NCCN3CCOCC3)C[C@H]2C(C)C)cc1,i
Cc1cc(Br)ccc1-c1ccc(C=O)o1,i
COc1ccc(CCC(=O)N2CCC[C@H]2c2nc(-c3ccc(OC)cc3)no2)cc1,i
CN(Cc1cccnc1)c1nc2c(c(=O)[nH]1)CCN(Cc1ccc(F)c(F)c1)CC2,i
COCCNC(=O)CN(C)C(=O)c1cc(-c2ccc(Cl)cc2)nc2ccccc12,i
CN(Cc1ccc(Br)cc1)c1ccc(S(N)(=O)=O)cn1,i
Cn1nccc1C(=O)Nc1sc2c(c1C#N)CCCCC2,i
O=C(CCC[C@H]1NC[C@@H]2C[C@H]1CN(Cc1ccccc1)C2)NCCCn1cccn1,i
